# Data as given in PubChem BioAssay AID1159580 (chemical genetic matrix, 2015).
# Hit rate of the full screen: of about 5,500 compounds, about 2,000 (36%) were called active. Roughly 18% stayed inconclusive and do not appear here. The list shows a part of the results. Unmarked numbers belong to inactive results. Rule as the data show it: active = normalized growth mostly below about 0.91 (no sharp cut-off); inconclusive = no clear call, values can overlap the other calls; inactive = mostly above about 0.92.
# Test: chemical genetic growth profiling, strain panel (AID 1159580);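 also: tested at 20 µM; growth read once vehicle control cultures reached saturation at 30 °C; 1 = growth at the plate median or of vehicle wells; lower values mean less growth of the strain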
# Settings: S. cerevisiae deletion strains, growth OD
structure (smiles),measurement,setting,value
O=S(=O)(NCc1cc(Cl)cc(Cl)c1)c1cc(C(F)(F)F)cc(C(F)(F)F)c1,normalized growth,"locus YAR019C, strain CDC15, active compounds read low",1
same,normalized growth,"locus YBL105C, strain PKC1, active compounds read low",0.994
same,normalized growth,"locus YBR135W, strain CKS1, active compounds read low",0.998
same,normalized growth,"locus YBR136W, strain MEC1, active compounds read low",0.998
same,normalized growth,"locus YBR160W, strain CDC28, active compounds read low",0.998
same,normalized growth,"locus YDL017W, strain CDC7, active compounds read low",0.998
same,normalized growth,"locus YDL028C, strain MPS1, active compounds read low",0.994
same,normalized growth,"locus YDL101C, strain DUN1, active compounds read low",0.994
same,normalized growth,"locus YDL108W, strain KIN28, active compounds read low",0.997
same,normalized growth,"locus YDL132W, strain cdc53, active compounds read low",0.987
same,normalized growth,"locus YDL214C, strain PRR2, active compounds read low",0.935
same,normalized growth,"locus YDR052C, strain DBF4, active compounds read low",0.996
same,normalized growth,"locus YDR054C, strain cdc34, active compounds read low",0.985
same,normalized growth,"locus YDR226W, strain ADK1, active compounds read low",0.992
same,normalized growth,"locus YDR477W, strain SNF1, active compounds read low",0.912
same,normalized growth,"locus YER123W, strain YCK3, active compounds read low",0.907
same,normalized growth,"locus YER133W, strain GLC7, active compounds read low",0.928
same,normalized growth,"locus YFL009W, strain cdc4, active compounds read low",0.992
same,normalized growth,"locus YFL029C, strain CAK1, active compounds read low",1
same,normalized growth,"locus YFR003C, strain YPI1, active compounds read low",0.996
same,normalized growth,"locus YFR019W, strain FAB1, active compounds read low",0.902
same,normalized growth,"locus YFR028C, strain CDC14, active compounds read low",0.997
same,normalized growth,"locus YGR040W, strain KSS1, active compounds read low",0.894
same,normalized growth,"locus YGR052W, strain FMP48, active compounds read low",0.878
same,normalized growth,"locus YGR092W, strain DBF2, active compounds read low",0.881
same,normalized growth,"locus YHR030C, strain SLT2, active compounds read low",0.621 (active)
same,normalized growth,"locus YHR079C, strain IRE1, active compounds read low",0.835
same,normalized growth,"locus YHR082C, strain KSP1, active compounds read low",0.896
same,normalized growth,"locus YHR205W, strain SCH9, active compounds read low",0.908
same,normalized growth,"locus YIL147C, strain SLN1, active compounds read low",0.996
same,normalized growth,"locus YJL095W, strain BCK1, active compounds read low",0.875
same,normalized growth,"locus YJL128C, strain PBS2, active compounds read low",0.923
same,normalized growth,"locus YJL157C, strain FAR1, active compounds read low",0.926
same,normalized growth,"locus YJR016C, strain ILV3, active compounds read low",0.995
same,normalized growth,"locus YJR066W, strain TOR1 (second series), active compounds read low",0.947
same,normalized growth,"locus YJR066W, strain TOR1, active compounds read low",0.955
same,normalized growth,"locus YKL048C, strain ELM1, active compounds read low",0.954
same,normalized growth,"locus YKL067W, strain YNK1, active compounds read low",0.961
same,normalized growth,"locus YKL101W, strain HSL1, active compounds read low",0.907
same,normalized growth,"locus YKL193C, strain SDS22, active compounds read low",0.998
same,normalized growth,"locus YKL203C, strain TOR2, active compounds read low",0.982
same,normalized growth,"locus YLR113W, strain HOG1, active compounds read low",0.803 (active)
same,normalized growth,"locus YLR133W, strain CKI1, active compounds read low",0.918
same,normalized growth,"locus YLR403W, strain SFP1, active compounds read low",0.939
same,normalized growth,"locus YML070W, strain DAK1, active compounds read low",0.915
same,normalized growth,"locus YMR001C, strain CDC5, active compounds read low",0.996
same,normalized growth,"locus YMR205C, strain PFK2 (second series), active compounds read low",0.954
same,normalized growth,"locus YMR277W, strain FCP1, active compounds read low",0.996
same,normalized growth,"locus YNL006W, strain LST8, active compounds read low",0.991
same,normalized growth,"locus YNL020C, strain ARK1, active compounds read low",0.899
same,normalized growth,"locus YNL161W, strain CBK1, active compounds read low",0.999
same,normalized growth,"locus YNL183C, strain NPR1, active compounds read low",1.01
same,normalized growth,"locus YNL207W, strain RIO2, active compounds read low",1
same,normalized growth,"locus YNL222W, strain SSU72, active compounds read low",0.996
same,normalized growth,"locus YNL307C, strain MCK1 (second series), active compounds read low",0.765
same,normalized growth,"locus YOL078W, strain AVO1, active compounds read low",0.997
same,normalized growth,"locus YOL136C, strain PFK27, active compounds read low",0.895
same,normalized growth,"locus YOR061W, strain CKA2, active compounds read low",0.935
same,normalized growth,"locus YOR119C, strain RIO1, active compounds read low",0.982
same,normalized growth,"locus YOR231W, strain MKK1, active compounds read low",0.933
same,normalized growth,"locus YOR329C, strain SCD5, active compounds read low",0.995
same,normalized growth,"locus YPL031C, strain PHO85, active compounds read low",0.897
same,normalized growth,"locus YPL153C, strain RAD53, active compounds read low",0.912
same,normalized growth,"locus YPL204W, strain HRR25, active compounds read low",0.888
same,normalized growth,"locus YPL209C, strain IPL1, active compounds read low",0.997
same,normalized growth,"locus YPL256C, strain CLN2, active compounds read low",0.87
same,normalized growth,"locus YPR025C, strain CCL1, active compounds read low",0.995
same,normalized growth,"locus YPR106W, strain ISR1, active compounds read low",0.997
same,normalized growth,"locus YPR111W, strain DBF20, active compounds read low",0.989
same,normalized growth,"strain NNK1, active compounds read low",0.988
same,normalized growth,"strain TSCII, active compounds read low",0.999
